Results on 94 molecules are retold here after PubChem BioAssay AID504692 (The Scripps Research Institute Molecular Screening Center, 2011).

Structures are written as SMILES. Screen size: about 340,000 compounds; about 2,000 (0.59%) were called active. The sample holds actives, similar compounds and a random draw of the others, so the mix is not that of the screen. Unmarked numbers belong to inactive results. Rule as the data show it: active = activation mostly above about 9.5% (no sharp cut-off); inactive = mostly below about 7.6%.

Sequence of 5-hydroxytryptamine receptor 5A (Homo sapiens) (P47898 whole entry, looked up): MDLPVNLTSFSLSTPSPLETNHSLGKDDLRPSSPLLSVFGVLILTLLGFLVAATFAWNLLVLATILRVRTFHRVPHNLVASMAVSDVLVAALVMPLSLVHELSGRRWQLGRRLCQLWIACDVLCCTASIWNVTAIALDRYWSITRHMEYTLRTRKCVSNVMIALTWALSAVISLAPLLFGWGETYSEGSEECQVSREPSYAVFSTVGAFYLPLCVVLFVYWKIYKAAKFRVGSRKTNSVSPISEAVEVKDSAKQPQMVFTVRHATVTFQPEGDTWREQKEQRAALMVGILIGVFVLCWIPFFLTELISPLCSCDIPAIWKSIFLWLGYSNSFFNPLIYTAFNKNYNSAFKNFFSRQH

The test addresses 5-hydroxytryptamine receptor 5A (Homo sapiens) (UniProt P47898). The experiment in a line: HTR5A agonists in luminescence cell assay, primary screen, counter-screen for OPRM1-OPRD1 heterodimer agonist project, full-deck HTS (AID 504692).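 Also: 0% = cells with vehicle only and 100% = reference agonist.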 Particulars: cell-based, at 9.3 µM, hits give high values. A general note: A counterscreen serves to expose hits that act by an unwanted route or on another target.
For the molecule `C/C=C/C(=O)OCC(=O)Nc1ccc(F)cc1Cl`, the activation was 6.73%.
Under `COc1cc2c(cc1NC(=O)COC(=O)/C=C/c1ccccc1)oc1ccccc12` stands 1.5%; under `COc1ccc(CCNC(=O)CC2SC(=Nc3cc(C)cc(C)c3)NC2=O)cc1OC` (centres undefined), 1.71%.
Under `Cc1cc(-c2ccc(C)c(S(=O)(=O)NC(C)Cc3ccco3)c2)on1` (centres undefined) stands 11.8% (active); under `COc1ccc(Br)cc1S(=O)(=O)N1CCN=C1C`, 2.3%.
Under `NC(=O)C1(C(N)=O)OC1c1ccc(Cl)cc1Cl` (centres undefined) stands 3.12%; under `COc1ccc2c(CC(=O)OCC(=O)Nc3ccccc3[N+](=O)[O-])coc2c1`, -1.41%; under `COc1ccc(C2CC(c3cccs3)=Nc3ccccc3S2)cc1OC` (centres undefined), 0.29%.
On to `COc1ccc(NC(=O)COC(=O)c2ccc(NS(=O)(=O)/C=C/c3ccccc3)cc2)cc1`, for which the activation is -1.75%.
Turning to `Cc1ccc(S(=O)(=O)Nc2nc(CN3CCOCC3)nc3sc(C)c(C)c23)cc1`, the activation was 7.7%.
Under `O=C(CCc1nnc(Cc2ccc3c(c2)OCO3)o1)NCCc1ccccc1Cl` stands 10.7% (active); under `Cc1cc(-c2ccc(C)c(S(=O)(=O)NCCCN(Cc3ccccc3)C(C)C)c2)on1`, -3.67%; under `NC(=O)c1ncn([C@@H]2O[C@H](CNCc3cnc(N4CCOCC4)s3)[C@@H](O)[C@H]2O)n1`, -1.96%.
Consider `O=C(CNS(=O)(=O)c1cccc(C(F)(F)F)c1)Nc1ccccc1F`, for which the activation is -1.06%.
For the molecule `COCCCN1C(=O)c2ccc(C(=O)Nc3ccc(OC)cc3OC)cc2C1=O`, the activation was -0.44%.
Regarding `CCC(=O)Nc1ccc(C(=O)Nc2cc(C)on2)cc1`, the activation is 6.16%.
Consider `CC(C)CCN1CCN(Cc2ccc(C(F)(F)F)cc2)CC1CCO` (centres undefined), for which the activation was -0.94%.
Under `Cc1noc(C)c1S(=O)(=O)Nc1cc(C(F)(F)F)ccc1N1CCOCC1` stands -0.69%.
Under `CC(C)OC(=O)c1c(NC(=O)c2ccco2)sc2c1CCCC2` stands 14.5% (active).
Regarding `c1cc(-c2nn[nH]n2)ccc1CN1CCCCC1`, the activation is 19.3% (active).
Under `CCn1c(SCC(=O)N/N=C/c2ccccc2OCC(=O)O)nnc1-c1ccc(C(C)(C)C)cc1` stands -0.31%; under `O=C(COC(=O)CSc1nnc(-c2ccc(Cl)cc2)o1)Nc1cc(Cl)cc(Cl)c1`, 0.33%; under `CCOC(=O)CC1=CC(=O)Nc2ccccc2N1`, 6.62%.
Under `O=S(=O)(Nc1ccccc1)c1ccc(NS(=O)(=O)c2cccs2)cc1` stands 9.34% (active).
With `O=S(=O)(NN=C1CCCCCCC1)c1ccc(Br)cc1`, the activation is 9.89% (active).
Under `Cc1cc(C)cc(C(=O)N(CCc2ccccc2)C2=CC3CCC(C2)N3C)c1` (centres undefined) stands 7.8%.
On to `O=C(Nn1cnnc1)c1cc(Cl)ccc1Cl`, for which the activation is -1.93%.
`O=C(CC1NCCNC1=O)Nc1ccc(Oc2ccccc2)cc1` (centres undefined): the activation was 1.17%.
Turning to `O=C(NCc1ccco1)/C(=C\c1cccc([N+](=O)[O-])c1)NC(=O)c1ccco1`, the activation was 0.85%.
Next, `Cc1cnc(C(=O)N2CCCC(N3CCN(c4ccccc4F)CC3)C2)cn1` (centres undefined): 5.27%; `COc1cc(OC)cc(C(=O)Nc2ccc(-c3nc4ccccc4o3)c(O)c2)c1`: 13.9% (active); `CCc1cccc(C)c1NS(=O)(=O)c1c(C)nc2sccn2c1=O`: 0.59%.
As to `COc1ccc(NC(=O)CN2C(=O)CSC2=O)cc1`, the activation was -1%.
Under `Cc1c(C(=O)OCC(=O)N(CCC#N)c2ccccc2)oc2c1ccc1ccccc12` stands 53% (active); under `CCN1CCN(C(=O)/C=C\C(=O)O)CC1`, 2.72%; under `Cc1nc(C(=O)NCc2ccccc2)sc1C1(C)CC(c2cccnc2)=NO1` (centres undefined), 6.13%.
Turning to `COc1ccccc1CNC(=O)C1CCN(S(=O)(=O)c2ccc3c(c2)CC(C)N3C(=O)C2CC2)CC1` (centres undefined), the activation was -0.1%.
With `CC(C)(C)c1ccc(C(=O)N2CCC(C(=O)N3CCCCC3)CC2)cc1`, the activation is 5.42%.
As to `COc1ccc(N)c(C)c1`, the activation is 0.27%.
Under `COc1cc2ccccc2cc1C(=O)N(CCN(C)C)c1nc2c(F)cccc2s1` stands 0.73%.
With `Cc1cccc(N2Cc3ccccc3C2=NC(=O)c2ccc(Cl)nc2)c1`, the activation is 2.14%.
As to `Cc1ccc(-c2noc(CCC(=O)Nc3ccccc3N3CCN(C)CC3)n2)cc1`, the activation is -1.14%.
Take `CCOC(=O)c1c(/N=C/c2cc(C)ccc2O)sc2c1CCC2`: the activation was 3.38%.
Under `O=C(CCc1c[nH]c2ccccc12)NCCOc1ccccc1` stands 0.78%; under `Cc1ccc(CN2CCN(Cc3ccc(OCCO)cc3)CC2CCO)o1` (centres undefined), 15% (active); under `CCOC(=O)c1[nH]c(C)c(C(=O)OCC(=O)N2c3ccccc3CC2C)c1C` (centres undefined), -1.22%.
In the case of `O=C(c1cnc(Cl)c(Cl)c1)N1CCN(S(=O)(=O)c2ccc(F)cc2)CC1`, the activation was -1.02%.
On to `CCN(CC)CCNS(=O)(=O)c1ccc(/C=C/C(=O)O)cc1`, for which the activation was 6.16%.
Next, `O=C(NCCS(=O)(=O)c1ccc(Br)cc1)c1ccccc1Cl`: 0.17%; `CCCNC(=S)N1CCCC(c2nc3ccccc3[nH]2)C1` (centres undefined): 2.29%.
Next, `O=C(Nc1nc(-c2ccco2)c(-c2ccco2)s1)c1ccco1`: 5.45%; `COc1ccc2c(c1)SC(C)CC2=O` (centres undefined): 10.6% (active).
As to `Fc1ccccc1OCCSc1nc2ccccc2o1`, the activation was 4.15%.
As to `CC(C)OC(=O)c1ccc(NCc2cc(O)ccc2O)cc1Cl`, the activation is 3.07%.
Next, `CCCCCCCCCCOC(=O)Cn1c(COc2ccc(C)cc2)[n+](C)c2ccccc21`: 9.74% (active); `COc1ccc(CNc2nccs2)cc1`: -2.48%; `CC[C@]12c3[nH]c4cc(CCC(=O)N(C)C)ccc4c3CCN1C(=O)[C@@H](CC(=O)NCc1ccco1)C[C@@H]2C(=O)N1CCN(C(=O)c2ccco2)CC1`: -2.65%.
In the case of `COc1ccc(C/C(N)=N/OC(=O)c2ccco2)cc1OC`, the activation is 1.65%.
Next, `CCNS(=O)(=O)c1ccc(NC(=O)c2cncc(Br)c2)cc1`: 0.87%; `CCOC(=O)CNC(=O)CSc1nnc(-c2cccc(OC)c2)n1CC`: 1.82%; `Cc1ccc(CCC(=O)Nc2ncc(Cc3cc(Cl)ccc3Cl)s2)o1`: 17.4% (active).
Consider `CCOc1ccc(CCNC(=O)CCc2nnc3ccc(N4CCCC4)nn23)cc1OCC`, for which the activation is -0.94%.
Under `O=C(Nc1cccc(S(=O)(=O)N2CCCCC2)c1)c1cncc(Br)c1` stands 0.4%; under `Cc1nc2ccccc2c(C(=O)O)c1-c1ccccn1`, -0.26%; under `CCn1c(SCC(=O)Nc2ccc3c(c2)OCCO3)nnc1-c1ccncc1`, 3.29%.
With `Cn1nc(C(C)(C)C)c([N+](=O)[O-])c1C(N)=O`, the activation was -3.65%.
Under `CNS(=O)(=O)c1cccc(C(=O)OCCCC(=O)c2ccccc2)c1` stands 2.3%; under `CC(OC(=O)CCc1nc(=O)c2ccccc2n1C)C(=O)NCc1ccc2c(c1)OCO2` (centres undefined), -4.46%.
As for `CN(C)CCCNC(=S)N1CCC(c2nc3ccccc3[nH]2)CC1`, the activation is 11.5% (active).
Regarding `COc1ccc(C(=O)NC(C)CCc2ccccc2)c(OC)c1` (centres undefined), the activation was 3.2%.
With `CCOc1cc(N2CCOCC2)c(OCC)cc1NC(=O)c1cc(C)nc2ccccc12`, the activation is 14.2% (active).
Regarding `Clc1ccc(CN2CCCCCC2)cc1Cl`, the activation is 1.18%.
Next, `N#CCCN(C(=O)COC(=O)c1ccc2c(c1)OCCO2)c1ccccc1`: 5.45%; `CC(=O)N1CCN(c2ccccc2NC(=S)NC(=O)c2cc3ccccc3o2)CC1`: 16.4% (active).
For the molecule `CC(C)(C)OC(=O)N1CCC(NC(=O)c2[nH]cnc2C(=O)N[C@@H](Cc2ccccc2)C(=O)OCc2ccccc2)CC1`, the activation is 38% (active).
As for `COC(=O)c1c(-c2ccsc2)oc2ccc(-c3cc(OC)c(OC)c(OC)c3)cc12`, the activation is 6.62%.
Under `Cc1ccc(S(=O)(=O)/N=C(/Nc2ccc3[nH]c(=O)[nH]c3c2)c2ccccc2)cc1` stands 3.44%.
Next, `COC(=O)c1cc(C)sc1NC(=O)CC1Nc2ccccc2NC1=O` (centres undefined): 2.14%; `COc1ccc(C(=O)Nc2cccc(NC(=O)c3ccc(OC)cc3OC)n2)c(OC)c1`: 13.4% (active); `CCN1CCN(C(=O)C2CCN(S(=O)(=O)c3cc(Cl)ccc3Cl)CC2)CC1`: 1.91%.
`Cc1ccc(C(=O)N/C(=C/c2ccco2)C(=O)NCCc2c[nH]c3ccccc23)cc1C`: the activation was 20.3% (active).
Under `Cc1ccc(S(=O)(=O)NCCC(=O)NCc2ccc(Cl)cc2)cc1C` stands -0.86%.
Turning to `O=S(=O)(c1cccc(-c2nnc(SC(F)F)n2-c2ccccc2)c1)N1CCCCC1`, the activation is 0.34%.
Under `CCOc1ccc2[nH]c(C(=O)N/N=C/c3cccc(OC)c3OC)cc2c1` stands 4.96%; under `CC1(C)C2CCC1(CS(=O)(=O)NCCc1c[nH]c3ccccc13)C(=O)C2` (centres undefined), 41.5% (active); under `CC(=O)Nc1ccc(S(=O)(=O)NC(C)C(=O)OCC(=O)NC2CCCC2)cc1` (centres undefined), 3.96%.
Under `CC(C)CNS(=O)(=O)c1ccc(CCC(=O)NCc2ccc(Cl)cc2)cc1` stands 0.62%.
Under `CCN(CC)CCNC(=O)c1ccc(NC(=O)c2cc(-c3ccncc3)nc3ccccc23)cc1` stands 2.22%.
Consider `COc1ccc(C)cc1S(=O)(=O)NCCc1ccccc1`, for which the activation is 1.84%.
For `COc1ccc(CN2CCCCC2C)cc1OC` (centres undefined), the activation was -0.45%.
For the molecule `Cc1ccc(C(=O)Nc2ccc3c(c2)OCCO3)cc1S(=O)(=O)N1CCOCC1`, the activation was 0.67%.
Next, `O=C(CCS(=O)(=O)c1cccc2nsnc12)N1CCN(c2ccccc2F)CC1`: 5.73%; `CCc1cc2c(N3CCN(c4nnc(CC)s4)CC3)ncnc2s1`: 10.4% (active).
Next, `Cc1ccc(/C=N/NC(=O)C(NC(=O)c2ccccc2)c2n[nH]c(=O)c3ccccc23)cc1` (centres undefined): 3%.
